Screens deposited in PubChem by several laboratories.
PrPC TRFRET: cell surface PrPC inhibition, primary TR-FRET screen | P04156 | 370,000 tested, 0.43% active | TR-FRET read-out | inhibition, % at 13.8 µM; in the data active = inhibition above about 24%; note: 0% = median of the test wells and 100% = reference compound wells
VHR inh abs: inhibitors of human VHR1 phosphatase (DUSP3); P51452; recombinant VHR phosphatase, pNPP absorbance; inhibition, % at 13.3 µM; 290,000 tested, 0.52% active; in the data active = inhibition above about 50%
Target sequence (P51452 whole entry, looked up): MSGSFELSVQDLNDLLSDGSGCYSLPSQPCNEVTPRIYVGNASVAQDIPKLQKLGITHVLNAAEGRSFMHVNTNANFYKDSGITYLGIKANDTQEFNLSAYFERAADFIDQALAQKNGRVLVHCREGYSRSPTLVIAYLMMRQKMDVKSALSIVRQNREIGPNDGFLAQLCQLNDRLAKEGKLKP
CCHF vOTU inh-1: blocks the CCHF virus ovarian tumor domain protease | 370,000 tested, 0.55% active | inhibition, % at 11.5 µM | CCHFV vOTU protease, Pep-AMC fluorescence; note: 0% = vehicle wells with enzyme and 100% = no enzyme wells
Vc quorum ag: induces V. cholerae light production without autoinducers | V. cholerae BH1578 lux reporter, luminescence, 6 h | activation, % at 18.7 µM | 350,000 tested, 0.16% active; in the data active = activation mostly above about 9.7%, no sharp cut-off
MazEF act: MazEF (E. coli) toxin RNase activation; P0AE70; FAM/BHQ RNA-DNA oligo cleavage fluorescence, 5 h; activation, % at 20 µM; 350,000 tested, 0.32% active; AID 504720; in the data active = activation above about 50%
Target sequence (P0AE70 whole entry, looked up): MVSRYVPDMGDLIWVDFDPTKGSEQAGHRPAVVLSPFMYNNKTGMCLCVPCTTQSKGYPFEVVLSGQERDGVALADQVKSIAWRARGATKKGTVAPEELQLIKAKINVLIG
Yp Topo-I inh: inhibitors of Yersinia pestis topoisomerase I. 360,000 tested, 0.064% active. activity, % at 10 µM. Y. pestis Topo-I cleavage product accumulation, plate reader; in the data active = activity above about 50%, passing the limit was not always enough
CCHF vOTU inh-2: CCHFV vOTU protease inhibition, confirmation; inhibition, % at 11.5 µM; AID 686976; shares compounds with CCHF vOTU inh-1; 1,900 tested, 17% active; Recombinant CCHFV vOTU, Pep-AMC fluorescence
Starred values were filed as active, the others as inactive; i = inactive; · = no result shown. Shown are actives, neighbours in structure and some others; about 1.8% of the full set was active somewhere. Cut-off read from the data, not from the text of the source, unless noted: active = inhibition above about 30%; inactive = the rest.

SMILES	PrPC TRFRET	VHR inh abs	CCHF vOTU inh-1	Vc quorum ag	MazEF act	Yp Topo-I inh	CCHF vOTU inh-2
O=C1C=C(O)c2cccc(O)c2C1=O	-10.9	14.2	94.2*	-0.4	-1.8	-4.4	16.2
O=C(CNS(=O)(=O)c1cccc2ccccc12)N1CCN(c2ncccn2)CC1	10.4	·	11.0	·	·	·	·
CCOc1cc(Br)cc(C(c2c(C(=O)O)[nH]c3ccccc23)c2c(C(=O)O)[nH]c3ccccc23)c1O	5.3	5.8	43.2*	-1.7	-14.7	-11.1	21.6
Cc1ccccc1N(C)C(=O)C1CCCN1S(=O)(=O)c1cccc2cccnc12 (centres undefined)	-8.3	·	1.3	·	·	·	·
O=C(Cn1nc(-c2ccccc2)ccc1=O)NCCc1ccccc1F	-1.4	·	1.1	·	·	·	·
OC(c1ccccc1)(c1ccccc1)C1CCN(CCCNc2ccc(C(F)(F)F)cc2)CC1	-20.2	·	13.5	·	·	·	·
CCN(Cc1cn(CC2CCCCC2)nn1)S(=O)(=O)c1ccccc1Br	8.6	·	9.2	·	·	·	·
COc1cccc(-c2cc(C(C)=O)c3n(c2=O)CCC3)c1OC	2.2	·	-3.4	·	·	·	·
Cc1ccc(C(=O)OCc2cc3ccccc3[nH]c2=O)cc1	4.5	32.0	3.5	0.7	6.9	7.2	·
CC(C)N(C)C1=CC(=O)C(N(C)C(C)C)=CC1=O	-18.3	·	44.4*	·	-25.4	-7.5	-1.6
CCOc1ccc(NC(=S)Nc2ccc3nsnc3c2)cc1	-12.8	17.0	118.0*	-0.6	1.2	-13.9	92.4*
CC(=O)Nc1ccc(S(=O)(=O)NCC(=O)OCC(=O)N2CCc3ccccc32)cc1	4.7	22.8	29.6*	-0.6	-0.7	-11.5	-15.2
CC(NC(=O)C1CCN(C(=O)[C@@H]2Cc3ccccc3CN2)CC1)c1ccccc1 (some centres undefined)	-3.0	17.7	-8.9	7.1	9.1	8.2	·
COC(=O)C[C@@H]1CC[C@H](NC(=O)Nc2cccc(F)c2)[C@@H](CO)O1	2.2	·	1.3	·	·	·	·
CCSc1nc(-c2ccccc2)cc(=O)[nH]1	-3.0	·	30.8*	-0.4	5.6	12.4	-11.8
CC(C)N(C(=O)Nc1ccc2nsnc2c1)C(C)C	-5.5	35.6	98.0*	·	8.0	·	66.6*
c1ccc(-c2csc3nnc(SCc4ccc5c(c4)OCCO5)n23)cc1	5.8	38.9	6.5	10.0	-10.4	12.9	·
CCC(=O)Nc1ccc2c(c1)C(=O)N(C)[C@@H]1CC[C@@H](CC(=O)OC)O[C@H]1CO2	-3.7	·	-1.0	·	·	·	·
CCCCC[C@H](C)N1C[C@@H](COCc2ccccc2)Oc2cc(N3CC[C@H](O)C3)ccc2S1(=O)=O	0.4	·	40.0*	·	·	·	3.2
CCCCN(C(=O)c1cc(S(=O)(=O)N2CCCCC2)ccc1Cl)c1c(N)n(CCC)c(=O)[nH]c1=O	8.7	·	12.6	-0.8	-5.1	-3.5	·
O=C(Cc1ccccc1)Nc1cc(Cl)ccc1Sc1ccccc1	6.6	5.4	30.2*	-1.4	-10.0	46.8	-13.2
CC(=O)N(/N=C1\Sc2ccccc2C1=O)c1ccccc1C	6.9	23.1	47.0*	i	-2.6	1.8	38.2*
CCCCOCCCNC(=O)C[C@H]1C[C@@]2(C(=O)OC)C(=C[C@H](C(C)C)O[C@@H]2C2CC2)N(CCC2=CCCCC2)C1=O	-0.3	·	39.4*	·	·	·	6.3
COc1ccccc1NC(=O)COC(=O)c1ccc([N+](=O)[O-])s1	-31.4	29.7	79.9*	-0.2	1.1	1.3	100.0*
CCc1cc(-c2cnnn2Cc2ccccc2)ccc1-c1cn(CC(C)C)nn1	3.4	·	29.6*	-0.6	3.5	25.9	-9.8
O=C(OC12CCCN(C1)/C(=C/c1ccccc1)C2)c1cccc(F)c1 (centres undefined)	4.0	·	10.0	·	·	·	·
